Experimental data as given in the supplement of paper PMC10849652.
The full data set covers some 8,800 targets. This sample favours those with a hit. About 0.5% of all pairs of compound and target were hits.

Experiments:
Assay in all cases: log2 fold change, soluble protein after heating vs DMSO (PISA); higher = thermal stabilisation; K562 lysate, 10 uM; active = over 0.2 and 3.5 SD of the protein, either way, in both replicates (recomputed)
[1] = compound: C#Cc1cccc(Nc2ncnc3cc(OCCOC)c(OCCOC)cc23)c1 [erlotinib]
Summary of the method: (§1)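 K562 pellets were dounce-homogenised in PBS pH 7.4 with 1 mM MgCl2, and the crude extract at 1 mg/mL protein was treated with 10 μM compound for 30 min. Aliquots were heated for 3 min across 48°C-58°C, pooled, and brought to 0.5% NP-40 at 4°C; soluble protein was the supernatant after 21,000xg for 90 min. Soluble protein was quantified by TMTpro 16plex LC-MS/MS with channel sums equalised, and reported as log2 fold change in thermal stability against DMSO controls, with values from duplicates.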

[2] = compound: C/C(=N\NC(=O)C1=CC(=CC=C1)S(=O)(=O)N2CCOCC2)/C3=C(C=CC(=C3)Cl)O
Summary of the method: as §1

[3] = compound: C1=CC(=CC=C1C2=NC3=C(N2)C=C(C=C3)C(=O)N)OC4=CC=C(C=C4)Cl
Summary of the method: as §1

[4] = compound: C1=CC2=C(C=CC(=C2)/C=C\3/C(=O)NC(=NCC4=CC=CS4)S3)N=C1
Summary of the method: as §1

[5] = compound: C1=CC2=NC=CN=C2C=C1/C=C/3\C(=O)NC(=O)S3
Summary of the method: as §1

[6] = compound: C1=CC=C(C=C1)C2=NC(=C(N2)C3=CC=NC=C3)C4=CC(=C(C=C4)Cl)O
Summary of the method: as §1

[7] = compound: C1=CC=C2C(=C1)C3=NNC4=CC=CC(=C43)C2=O
Summary of the method: as §1

[8] = compound: C1CCN(C1)C(=O)NC2=CC=CC(=C2)NC3=NC=C(C(=N3)NCCC4=CN=CN4)Br
Summary of the method: as §1

[9] = compound: C1CN(CCC1(CC2=CC=C(C=C2)Cl)N)C3=NC=NC4=C3C=CN4
Summary of the method: as §1

[10] = compound: C1COCCN1CCN2C3=CC=CC=C3N=C2NC(=O)C4=CC(=CC=C4)[N+](=O)[O-] [IRAK-1-4 Inhibitor I]
Summary of the method: as §1

[11] = compound: C=CC(=O)N1CCC[C@@H](n2nc(-c3ccc(Oc4ccccc4)cc3)c3c(N)ncnc32)C1 [ibrutinib]
Summary of the method: as §1

[12] = compound: CC(=O)c1cnc2ccc(-c3cc(Cl)c(O)c(Cl)c3)nc2c1N[C@H]1CC[C@H](CN(C)C)CC1
Summary of the method: as §1

[13] = compound: CC(C)(C)Cn1c(N)nc2ccc(-c3[nH]c(C(C)(C)C)nc3-c3ccc(F)cc3)nc21 [ralimetinib]
Summary of the method: as §1

[14] = compound: CC(C)(O)CC(=O)NCCn1ccc2ncnc(Nc3ccc(Oc4cccc(C(F)(F)F)c4)c(Cl)c3)c21
Summary of the method: as §1

[15] = compound: CC(C)C1=C2N=C(C=C(N2N=C1)NCC3=CC=CC=C3)NCCCCCCN
Summary of the method: as §1

[16] = compound: CC1=C(C(CC(=O)N1)C2=CC=C(C=C2)C(F)(F)F)C(=O)NC3=C(C=C4C(=C3)C=NN4)F
Summary of the method: as §1

[17] = compound: CC1=C(C2=C(C=C1)C(=O)C3=CC=CC=C3N2CCCN)C
Summary of the method: as §1

[18] = compound: CC1=C(C=C(C=C1)NC(=O)C2=CC(=CC=C2)C(C)(C)C#N)NC3=CC4=C(C=C3)N=CN(C4=O)C
Summary of the method: as §1

[19] = compound: CC1=C(C=C(C=C1)NC(=O)C2=CC(=CC=C2)N(C)C)NC(=O)C3=CC=C(C=C3)O
Summary of the method: as §1

[20] = compound: CC1=CC=C(C=C1)SC2=C3C=C(SC3=CN=C2)C(=O)N
Summary of the method: as §1

Measured: log2 fold change

GUSB (UniProt P08236)
UniProt P08236, sequence (P08236 whole entry, looked up): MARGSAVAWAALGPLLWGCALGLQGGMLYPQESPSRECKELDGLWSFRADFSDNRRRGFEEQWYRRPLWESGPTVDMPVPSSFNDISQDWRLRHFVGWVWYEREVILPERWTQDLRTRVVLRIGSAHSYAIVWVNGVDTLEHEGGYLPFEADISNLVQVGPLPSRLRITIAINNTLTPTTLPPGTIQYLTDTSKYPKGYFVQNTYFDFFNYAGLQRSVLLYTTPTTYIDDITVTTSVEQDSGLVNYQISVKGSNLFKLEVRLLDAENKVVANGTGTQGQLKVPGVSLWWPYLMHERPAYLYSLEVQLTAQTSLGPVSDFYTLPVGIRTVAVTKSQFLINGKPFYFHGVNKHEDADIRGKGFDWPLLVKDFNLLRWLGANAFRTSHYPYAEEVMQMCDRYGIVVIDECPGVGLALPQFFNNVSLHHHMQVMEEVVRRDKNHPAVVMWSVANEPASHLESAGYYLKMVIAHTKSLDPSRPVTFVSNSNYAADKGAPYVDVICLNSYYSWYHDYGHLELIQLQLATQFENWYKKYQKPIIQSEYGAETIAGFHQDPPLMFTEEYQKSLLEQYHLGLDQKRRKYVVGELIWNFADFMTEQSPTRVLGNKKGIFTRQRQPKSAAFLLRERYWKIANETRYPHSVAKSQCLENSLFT
inactive: [1] -0.053 | [2] -0.043 | [3] 0.135 | [4] -0.072 | [5] -0.041 | [6] -0.058 | [7] -0.072 | [8] -0.003 | [9] 0.055 | [10] 0.066 | [11] 0.06 | [12] -0.099 | [13] 0.056 | [14] -0.097 | [15] 0.099 | [16] -0.075 | [17] 0.069 | [18] 0.044 | [19] -0.029 | [20] -0.088

HAUS5 (UniProt O94927)
UniProt O94927, sequence (O94927 whole entry, looked up): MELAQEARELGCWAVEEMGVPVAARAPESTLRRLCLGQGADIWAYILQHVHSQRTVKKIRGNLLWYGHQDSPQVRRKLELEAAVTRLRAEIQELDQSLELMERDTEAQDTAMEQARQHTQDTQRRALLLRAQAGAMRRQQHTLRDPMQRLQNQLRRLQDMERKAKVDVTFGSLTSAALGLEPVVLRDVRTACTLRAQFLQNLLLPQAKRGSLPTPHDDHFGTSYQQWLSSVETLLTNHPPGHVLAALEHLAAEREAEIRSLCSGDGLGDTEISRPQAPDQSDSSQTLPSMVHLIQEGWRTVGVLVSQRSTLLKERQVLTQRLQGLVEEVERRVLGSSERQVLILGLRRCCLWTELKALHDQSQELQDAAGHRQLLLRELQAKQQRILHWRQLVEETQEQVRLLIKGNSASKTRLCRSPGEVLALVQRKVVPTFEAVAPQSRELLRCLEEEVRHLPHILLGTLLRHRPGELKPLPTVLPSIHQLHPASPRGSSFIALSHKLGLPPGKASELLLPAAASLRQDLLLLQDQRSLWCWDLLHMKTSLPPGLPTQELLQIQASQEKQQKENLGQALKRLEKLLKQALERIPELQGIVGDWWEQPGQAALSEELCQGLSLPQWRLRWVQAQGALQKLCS
inactive: [1] 0.046 | [2] 0.021 | [3] -0.071 | [4] -0.015 | [5] -0.045 | [6] -0.009 | [7] 0.113 | [8] 0.031 | [9] -0.017 | [10] 0.033 | [11] 0 | [12] 0.002 | [13] 0.034 | [14] 0.017 | [15] 0.027 | [16] -0.027 | [17] 0 | [18] 0 | [19] 0.033 | [20] 0.021

HMGB1 (UniProt P09429)
UniProt P09429, sequence (P09429 whole entry, looked up): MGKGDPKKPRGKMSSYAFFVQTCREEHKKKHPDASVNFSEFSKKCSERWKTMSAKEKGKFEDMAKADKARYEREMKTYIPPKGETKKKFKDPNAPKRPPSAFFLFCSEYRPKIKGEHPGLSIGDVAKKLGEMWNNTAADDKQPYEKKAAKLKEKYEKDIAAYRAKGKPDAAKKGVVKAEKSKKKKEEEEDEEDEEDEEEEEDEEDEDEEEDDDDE
inactive: [1] -0.024 | [2] -0.017 | [3] -0.021 | [4] -0.03 | [5] -0.001 | [6] 0.035 | [7] 0.007 | [8] 0.012 | [9] 0.001 | [10] -0.015 | [11] -0.012 | [12] -0.013 | [13] -0.102 | [14] 0.057 | [15] 0.032 | [16] -0.022 | [17] -0.002 | [18] 0.036 | [19] -0.077 | [20] -0.098

HSPA8 (UniProt E9PK54)
inactive: [1] 0.045 | [2] -0.222 | [3] -0.045 | [4] -0.099 | [5] 0.014 | [6] -0.044 | [7] 0 | [8] -0.043 | [9] -0.008 | [10] -0.141 | [11] 0.065 | [12] -0.086 | [13] -0.013 | [14] -0.132 | [15] 0.004 | [16] -0.019 | [17] 0.008 | [18] -0.076 | [19] -0.019 | [20] 0.014

GRK2 (UniProt P25098)
UniProt P25098, sequence (P25098 whole entry, looked up): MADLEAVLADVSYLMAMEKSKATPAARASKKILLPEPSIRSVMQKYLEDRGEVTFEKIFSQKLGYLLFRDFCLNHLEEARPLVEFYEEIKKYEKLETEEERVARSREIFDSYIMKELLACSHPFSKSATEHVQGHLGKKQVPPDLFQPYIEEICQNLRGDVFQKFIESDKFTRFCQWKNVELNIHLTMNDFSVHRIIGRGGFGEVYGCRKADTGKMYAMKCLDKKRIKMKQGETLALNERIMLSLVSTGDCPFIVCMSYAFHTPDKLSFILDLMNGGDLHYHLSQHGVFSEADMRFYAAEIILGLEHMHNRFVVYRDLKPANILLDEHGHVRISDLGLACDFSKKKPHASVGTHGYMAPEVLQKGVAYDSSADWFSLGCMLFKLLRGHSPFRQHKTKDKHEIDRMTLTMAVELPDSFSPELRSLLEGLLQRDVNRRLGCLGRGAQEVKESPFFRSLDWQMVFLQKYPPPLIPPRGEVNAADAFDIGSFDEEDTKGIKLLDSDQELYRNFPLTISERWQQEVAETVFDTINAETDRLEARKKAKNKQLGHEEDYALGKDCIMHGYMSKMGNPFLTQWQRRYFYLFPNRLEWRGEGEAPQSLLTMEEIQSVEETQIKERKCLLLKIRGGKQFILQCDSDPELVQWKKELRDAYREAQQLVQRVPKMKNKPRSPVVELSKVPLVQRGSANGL
inactive: [1] 0.023 | [2] 0.028 | [3] 0.015 | [4] 0.115 | [5] -0.005 | [6] -0.025 | [7] -0.098 | [8] -0.026 | [10] -0.002 | [11] 0.002 | [12] 0.011 | [13] 0.006 | [14] 0.036 | [15] 0 | [16] 0.151 | [17] 0.014 | [18] -0.048 | [19] 0.007 | [20] -0.031
active: [9] 0.536

GSTZ1 (UniProt G3V4T6)
inactive: [1] 0.018 | [2] -0.034 | [3] 0.032 | [4] -0.003 | [5] 0.02 | [6] -0.043 | [7] 0.026 | [8] 0.017 | [9] 0.064 | [10] 0.016 | [11] 0 | [12] 0 | [13] 0.014 | [14] -0.019 | [15] 0.004 | [16] 0.01 | [17] 0.036 | [18] -0.02 | [19] -0.003 | [20] -0.016

HACE1 (UniProt Q8IYU2)
UniProt Q8IYU2, sequence (Q8IYU2 whole entry, looked up): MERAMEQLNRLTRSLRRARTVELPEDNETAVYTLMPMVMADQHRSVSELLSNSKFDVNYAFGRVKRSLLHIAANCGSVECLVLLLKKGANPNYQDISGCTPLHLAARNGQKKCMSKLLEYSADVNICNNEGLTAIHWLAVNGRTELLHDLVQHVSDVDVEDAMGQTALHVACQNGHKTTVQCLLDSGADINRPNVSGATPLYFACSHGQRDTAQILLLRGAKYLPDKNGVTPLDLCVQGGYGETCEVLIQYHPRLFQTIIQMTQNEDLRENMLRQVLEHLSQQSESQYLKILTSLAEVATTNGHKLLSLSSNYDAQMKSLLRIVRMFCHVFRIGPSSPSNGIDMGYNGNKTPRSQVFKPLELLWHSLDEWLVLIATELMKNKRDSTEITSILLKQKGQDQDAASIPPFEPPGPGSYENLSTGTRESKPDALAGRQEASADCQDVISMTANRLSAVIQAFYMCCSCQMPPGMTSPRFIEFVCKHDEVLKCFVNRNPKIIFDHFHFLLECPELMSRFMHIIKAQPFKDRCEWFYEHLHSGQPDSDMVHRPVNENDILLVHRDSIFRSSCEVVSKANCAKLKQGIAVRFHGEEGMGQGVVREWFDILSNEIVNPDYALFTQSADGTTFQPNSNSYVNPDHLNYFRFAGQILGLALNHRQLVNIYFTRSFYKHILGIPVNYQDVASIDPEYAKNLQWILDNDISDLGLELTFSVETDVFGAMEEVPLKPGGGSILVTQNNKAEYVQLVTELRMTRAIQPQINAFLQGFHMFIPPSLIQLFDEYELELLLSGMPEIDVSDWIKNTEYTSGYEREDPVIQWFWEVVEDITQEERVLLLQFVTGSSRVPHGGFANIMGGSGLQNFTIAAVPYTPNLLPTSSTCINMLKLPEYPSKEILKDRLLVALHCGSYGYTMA
inactive: [1] 0.033 | [2] 0.083 | [3] 0.106 | [4] -0.019 | [5] 0.017 | [6] -0.189 | [7] -0.174 | [8] -0.069 | [9] 0.055 | [10] 0.032 | [11] -0.034 | [12] -0.062 | [13] 0 | [14] -0.056 | [15] 0.041 | [16] -0.042 | [17] -0.042 | [18] -0.07 | [19] 0.08 | [20] 0.01

GNL3 (UniProt Q9BVP2)
UniProt Q9BVP2, sequence (Q9BVP2 whole entry, looked up): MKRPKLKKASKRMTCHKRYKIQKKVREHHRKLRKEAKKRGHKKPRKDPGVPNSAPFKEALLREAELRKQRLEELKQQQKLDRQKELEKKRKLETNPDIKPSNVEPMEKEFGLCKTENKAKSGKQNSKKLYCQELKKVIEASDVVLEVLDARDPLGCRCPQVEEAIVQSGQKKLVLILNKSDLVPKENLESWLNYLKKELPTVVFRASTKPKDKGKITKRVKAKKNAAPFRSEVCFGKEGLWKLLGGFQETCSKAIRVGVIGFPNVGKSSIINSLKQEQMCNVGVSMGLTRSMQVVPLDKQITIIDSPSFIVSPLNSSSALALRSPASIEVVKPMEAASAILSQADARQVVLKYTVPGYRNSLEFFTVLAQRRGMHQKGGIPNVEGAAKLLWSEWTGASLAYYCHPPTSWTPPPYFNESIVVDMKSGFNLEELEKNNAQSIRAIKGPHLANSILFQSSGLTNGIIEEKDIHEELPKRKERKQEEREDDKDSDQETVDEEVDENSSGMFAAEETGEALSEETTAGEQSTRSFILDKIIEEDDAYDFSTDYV
inactive: [1] 0.004 | [2] -0.072 | [3] 0.002 | [4] 0.009 | [5] -0.062 | [6] 0.015 | [7] -0.011 | [8] 0.021 | [9] 0.014 | [10] 0.033 | [11] 0.023 | [12] -0.063 | [13] -0.026 | [14] -0.021 | [15] 0.05 | [16] -0.005 | [17] -0.073 | [18] 0.009 | [19] -0.007 | [20] -0.057
